# The source made the active and inactive calls. Rule for the calls: active = hit-call score of the fitted dose curve at least 0.9, where 1 is the maximum; inactive = score below 0.9.
# What was measured:
# Conditions in all cases: mRNA level, 48 h; actives raise or lower the signal
# [1] = read-out: Cytochrome P450 (CYP2B6), CYP2B6 (gene 1555); assay: LTEA_HepaRG_CYP2B6: Life Technologies and Expression Analysis (LTEA) Assay for Cytochrome P450 (CYP2B6) using HepaRG (AID 2283481)
# Method in brief: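 HepaRG cells plated 48 h, switched to serum-free induction medium, then dosed 48 h (8 points, half-log from 100 uM, 0.5% DMSO). RNA isolated; CYP2B6 expression measured by qRT-PCR; gain or loss fitted relative to DMSO.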
# [2] = read-out: Cytochrome P450 2C19 (Homo sapiens) (UniProt P33261); assay: LTEA_HepaRG_CYP2C19: Life Technologies and Expression Analysis (LTEA) Assay for CYP2C19 using HepaRG (AID 2283482)
# Method in brief: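 Transcript levels of CYP2C19 were quantified by qRT-PCR after HepaRG cells were treated for 48 hours with test chemicals up to 100 uM (eight half-log concentrations, 0.5% DMSO vehicle). Gain or loss of signal was fitted relative to DMSO.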
# CYP2C8 (gene 1558) = assay: LTEA_HepaRG_CYP2C8: Life Technologies and Expression Analysis (LTEA) Assay for CYP2C8 using HepaRG (AID 2283483)
# Method in brief: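 This is a transcriptional endpoint in HepaRG cultures: 48 h exposure, highest concentration 100 uM. CYP2C8 mRNA is quantified by TaqMan qRT-PCR.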
# CYP2C9 (gene 1559) = assay: LTEA_HepaRG_CYP2C9: Life Technologies and Expression Analysis (LTEA) Assay for CYP2C9 using HepaRG (AID 2283484)
# Method in brief: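 Eight-point concentration-response (highest 100 uM, half-log dilutions) in HepaRG cells for 48 h; CYP2C9 expression by qRT-PCR normalized to ACTB, GAPDH, POLR2A. Bidirectional fit, DMSO baseline.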
# CYP2E1 (gene 1571) = assay: LTEA_HepaRG_CYP2E1: Life Technologies and Expression Analysis (LTEA) Assay for CYP2E1 using HepaRG (AID 2283485)
# Method in brief: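 Readout is qRT-PCR of CYP2E1 mRNA, normalized to three housekeeping genes and fitted bidirectionally against 0.5% DMSO. HepaRG cells were dosed 48 h at eight concentrations, highest 100 uM with half-log dilutions.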
# CYP4A11 (gene 1579) = assay: LTEA_HepaRG_CYP4A11: Life Technologies and Expression Analysis (LTEA) Assay for CYP4A11 using HepaRG (AID 2283486)
# Method in brief: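 HepaRG, 48 h chem exposure, 8 conc (100 uM top, half-log), 0.5% DMSO vehicle; qRT-PCR readout, housekeeping-gene normalized; bidirectional curve fit vs DMSO baseline.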
# [3] = read-out: Cytochrome P450 3A4 (Homo sapiens) (UniProt P08684); assay: LTEA_HepaRG_CYP3A4: Life Technologies and Expression Analysis (LTEA) Assay for CYP3A4 using HepaRG (AID 2283487)
# Method in brief: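 Differentiated HepaRG cells, plated 48 h, then dosed 48 h in serum-free induction medium with 0.5% DMSO, 8 half-log concentrations up to 100 uM, duplicate. CYP3A4 mRNA by qRT-PCR, normalized to ACTB/GAPDH/POLR2A; bidirectional fit versus DMSO.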
# [4] = read-out: DNA damage-inducible transcript 3 (DDIT3), DDIT3 (gene 1649); assay: LTEA_HepaRG_DDIT3: Life Technologies and Expression Analysis (LTEA) Assay for DNA damage-inducible transcript 3 (DDIT3) using HepaRG (AID 2283488)
# Method in brief: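 Cells are human HepaRG liver cells treated for 48 h with eight half-log concentrations up to 100 uM in 0.5% DMSO. Transcript levels come from qRT-PCR normalized to three housekeeping genes, with activity fitted in both directions relative to vehicle.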
# [5] = read-out: Pro-epidermal growth factor (Homo sapiens) (UniProt P01133); assay: LTEA_HepaRG_EGF: Life Technologies and Expression Analysis (LTEA) Assay for Epidermal growth factor (EGF) using HepaRG (AID 2283489)
# Method in brief: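 HepaRG, 48 h dosing, 100 uM top, half-log x8, 0.5% DMSO. Readout: TaqMan qRT-PCR (Fluidigm array), housekeeping-normalized. Gain or loss of signal fit vs DMSO.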
# [6] = read-out: Early growth response protein 1 (EGR1) transcription factor, EGR1 (gene 1958); assay: LTEA_HepaRG_EGR1: Life Technologies and Expression Analysis (LTEA) Assay for Early growth response protein 1 (EGR1) transcription factor using HepaRG (AID 2283490)
# Method in brief: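 EGR1 expression change in human HepaRG after 48 h chemical exposure, assessed by housekeeping-normalized qRT-PCR; concentration-response up to 100 uM, fitted in both directions against DMSO controls.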
# [7] = read-out: Ezrin (EZR), EZR (gene 7430); assay: LTEA_HepaRG_EZR: Life Technologies and Expression Analysis (LTEA) Assay for Ezrin (EZR) using HepaRG (AID 2283491)
# Method in brief: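 EZR transcript levels came from Fluidigm qRT-PCR and were normalized to three housekeeping genes after 48 h chemical exposure of HepaRG cells. Dosing used an 8-point half-log series with a 100 uM top concentration in 0.5% DMSO, tested in duplicate; both directions were fitted versus vehicle.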
# [8] = read-out: Cytochrome P450 3A7 (Homo sapiens) (UniProt P24462); assay: LTEA_HepaRG_CYP3A7: Life Technologies and Expression Analysis (LTEA) Assay for CYP3A7 using HepaRG (AID 2283492)
# Method in brief: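 Human HepaRG liver cells, 48 h post-plating, switched to serum-free induction medium and exposed in duplicate for 48 h. Dosing: 100 uM top, half-log dilutions, 8 points, 0.5% DMSO vehicle. Read-out: CYP3A7 mRNA, gain or loss fitted against DMSO baseline.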
# CYP3A5 (gene 1577) = assay: LTEA_HepaRG_CYP3A5: Life Technologies and Expression Analysis (LTEA) Assay for CYP3A5 using HepaRG (AID 2283493)
# Method in brief: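 Human HepaRG hepatic cells receive 48 h chemical treatment at eight concentrations (half-log steps from 100 uM) in 0.5% DMSO. Expression of CYP3A5 is quantified by Fluidigm qRT-PCR and normalized to three reference genes.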
# [9] = read-out: Fatty Acid-Binding Protein 1 (FABP1), FABP1 (gene 2168); assay: LTEA_HepaRG_FABP1: Life Technologies and Expression Analysis (LTEA) Assay for Fatty Acid-Binding Protein 1 (FABP1) using HepaRG (AID 2283494)
# Method in brief: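 Values reflect bidirectional concentration-response fitting of FABP1 mRNA change against 0.5% DMSO controls. Human HepaRG cultures received eight half-log doses (top 100 uM) for 48 h; expression quantified by TaqMan qRT-PCR with housekeeping-gene normalization.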
# [10] = read-out: Cytochrome P450 4A22 (Homo sapiens) (UniProt Q5TCH4); assay: LTEA_HepaRG_CYP4A22: Life Technologies and Expression Analysis (LTEA) Assay for Cytochrome P450 4A22 (CYP4A22) using HepaRG (AID 2283495)
# Method in brief: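 Readout is CYP4A22 transcript induction or loss, quantified by qRT-PCR and normalized to ACTB, GAPDH and POLR2A. Human HepaRG cells receive test chemicals for 48 h at eight half-log concentrations from 100 uM in 0.5% DMSO.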
# [11] = read-out: Glutathione S-Transferase (GSTA2), GSTA2 (gene 2939); assay: LTEA_HepaRG_GSTA2: Life Technologies and Expression Analysis (LTEA) Assay for Glutathione S-Transferase (GSTA2) using HepaRG (AID 2283497)
# Method in brief: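 Oxidative-stress marker GSTA2 is quantified by TaqMan qRT-PCR in HepaRG cultures treated 48 h across an eight-point range to 100 uM. Expression is normalized to endogenous controls and compared with 0.5% DMSO vehicle.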
# [12] = read-out: Glutamate-cysteine ligase catalytic (GCLC), GCLC (gene 2729); assay: LTEA_HepaRG_GCLC: Life Technologies and Expression Analysis (LTEA) Assay for Glutamate-cysteine ligase catalytic (GCLC) using HepaRG (AID 2283498)
# Method in brief: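 Oxidative-stress marker GCLC is measured as mRNA change in human HepaRG liver cells after 48 h chemical treatment in 0.5% DMSO, eight concentrations from 100 uM. Activity is fitted bidirectionally against vehicle.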
# [13] = read-out: growth arrest and DNA damage 45 (GADD45G), GADD45G (gene 10912); assay: LTEA_HepaRG_GADD45G: Life Technologies and Expression Analysis (LTEA) Assay for growth arrest and DNA damage 45 (GADD45G) using HepaRG (AID 2283499)
# Method in brief: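 Gain or loss of GADD45G mRNA, quantified by TaqMan qRT-PCR against three housekeeping genes, is fitted in both directions relative to 0.5% DMSO. Human HepaRG cultures receive test chemical for 48 h at up to 100 uM.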
# [14] = read-out: Glutamate-cysteine ligase regulatory (GCLM), GCLM (gene 2730); assay: LTEA_HepaRG_GCLM: Life Technologies and Expression Analysis (LTEA) Assay for Glutamate-cysteine ligase regulatory (GCLM) using HepaRG (AID 2283500)
# Method in brief: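 Endpoint is GCLM transcript level by qRT-PCR, normalized to three housekeeping genes, after 48 h chemical exposure of human HepaRG cells (0.5% DMSO vehicle, top 100 uM, half-log dilutions). Fitting was bidirectional relative to DMSO.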
# [15] = read-out: Cytochrome P450 7A1 (Homo sapiens) (UniProt P22680); assay: LTEA_HepaRG_CYP7A1: Life Technologies and Expression Analysis (LTEA) Assay for Cytochrome P450 7A1 (CYP7A1) using HepaRG (AID 2283496)
# Method in brief: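 HepaRG, 48 h exposure, 8-pt half-log series from 100 uM, 0.5% DMSO vehicle, duplicates. Readout: TaqMan qRT-PCR mRNA vs three housekeeping genes; bidirectional curve fit against DMSO baseline.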
# Chain of Cytochrome P450 3A7 (Homo sapiens) (P24462 whole entry, looked up): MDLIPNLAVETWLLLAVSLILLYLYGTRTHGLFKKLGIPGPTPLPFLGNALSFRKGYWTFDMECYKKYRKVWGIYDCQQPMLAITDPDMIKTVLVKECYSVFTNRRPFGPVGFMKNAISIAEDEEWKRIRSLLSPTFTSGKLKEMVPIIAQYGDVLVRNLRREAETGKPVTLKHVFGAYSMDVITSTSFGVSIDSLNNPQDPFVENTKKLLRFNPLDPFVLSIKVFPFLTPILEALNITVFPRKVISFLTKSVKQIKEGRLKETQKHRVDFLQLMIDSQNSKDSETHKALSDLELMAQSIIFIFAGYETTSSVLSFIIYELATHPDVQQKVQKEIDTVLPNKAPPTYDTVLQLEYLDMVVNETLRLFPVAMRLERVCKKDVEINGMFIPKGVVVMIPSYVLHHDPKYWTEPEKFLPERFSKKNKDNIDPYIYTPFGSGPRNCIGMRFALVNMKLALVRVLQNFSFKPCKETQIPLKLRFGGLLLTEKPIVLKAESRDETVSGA
# Chain of Cytochrome P450 3A4 (Homo sapiens) (P08684 whole entry, looked up): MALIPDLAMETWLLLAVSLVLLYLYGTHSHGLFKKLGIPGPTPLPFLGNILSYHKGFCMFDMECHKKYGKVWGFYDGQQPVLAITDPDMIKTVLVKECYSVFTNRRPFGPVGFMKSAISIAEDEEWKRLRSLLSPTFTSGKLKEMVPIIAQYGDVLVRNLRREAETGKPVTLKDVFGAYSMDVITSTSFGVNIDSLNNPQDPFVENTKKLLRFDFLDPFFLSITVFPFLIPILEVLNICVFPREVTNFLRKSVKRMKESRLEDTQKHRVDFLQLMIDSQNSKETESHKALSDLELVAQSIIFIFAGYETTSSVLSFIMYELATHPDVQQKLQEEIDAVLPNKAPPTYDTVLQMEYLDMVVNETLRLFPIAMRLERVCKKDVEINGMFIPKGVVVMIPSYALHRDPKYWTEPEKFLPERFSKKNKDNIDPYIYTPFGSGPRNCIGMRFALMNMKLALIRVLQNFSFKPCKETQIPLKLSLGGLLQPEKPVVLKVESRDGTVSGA
# Chain of Cytochrome P450 2C19 (Homo sapiens) (P33261 whole entry, looked up): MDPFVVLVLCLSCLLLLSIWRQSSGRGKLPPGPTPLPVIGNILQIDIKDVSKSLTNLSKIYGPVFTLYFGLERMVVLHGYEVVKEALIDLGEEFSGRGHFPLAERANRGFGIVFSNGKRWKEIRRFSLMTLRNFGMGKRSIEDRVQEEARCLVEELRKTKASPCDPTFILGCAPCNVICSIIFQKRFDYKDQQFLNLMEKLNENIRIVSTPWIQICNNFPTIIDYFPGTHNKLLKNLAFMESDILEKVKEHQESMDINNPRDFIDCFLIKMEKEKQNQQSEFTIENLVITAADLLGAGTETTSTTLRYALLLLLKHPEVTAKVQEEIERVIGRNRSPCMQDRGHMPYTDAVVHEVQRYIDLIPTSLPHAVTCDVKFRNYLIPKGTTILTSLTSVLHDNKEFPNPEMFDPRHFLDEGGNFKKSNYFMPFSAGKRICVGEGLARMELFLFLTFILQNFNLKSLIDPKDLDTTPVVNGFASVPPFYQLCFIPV
compound,measurement,setting,value
COP(=S)(OC)SCn1nnc2ccccc2c1=O,AC50,[1],6.27 µM (active)
same,AC50,[2],40.9 µM (active)
same,outcome,CYP2C8 (gene 1558),inactive
same,outcome,CYP2C9 (gene 1559),inactive
same,outcome,CYP2E1 (gene 1571),inactive
same,outcome,CYP4A11 (gene 1579),inactive
same,AC50,[3],25 µM (active)
same,outcome,[4],inactive
same,outcome,[5],inactive
same,outcome,[6],inactive
same,outcome,[7],inactive
same,outcome,[8],inactive
same,outcome,CYP3A5 (gene 1577),inactive
same,outcome,[9],inactive
same,outcome,[10],inactive
same,outcome,[11],inactive
same,outcome,[12],inactive
same,outcome,[13],inactive
same,outcome,[14],inactive
CS(=O)(=O)c1cc(C(F)(F)F)ccc1C(=O)c1cnoc1C1CC1,outcome,[1],inactive
same,outcome,[2],inactive
same,outcome,CYP2C8 (gene 1558),inactive
same,outcome,CYP2C9 (gene 1559),inactive
same,AC50,CYP2E1 (gene 1571),9.92 µM (active)
same,outcome,CYP4A11 (gene 1579),inactive
same,AC50,[3],35 µM (active)
same,outcome,[4],inactive
same,outcome,[5],inactive
same,outcome,[6],inactive
same,outcome,[7],inactive
same,outcome,CYP3A5 (gene 1577),inactive
same,outcome,[9],inactive
same,outcome,[10],inactive
same,outcome,[15],inactive
same,outcome,[11],inactive
same,outcome,[12],inactive
same,outcome,[13],inactive
same,outcome,[14],inactive
COc1cc(OC)nc(NC(=O)NS(=O)(=O)c2ncccc2OCC(F)(F)F)n1,AC50,[1],23.8 µM (active)
same,AC50,[2],16.3 µM (active)
same,outcome,CYP2C8 (gene 1558),inactive
same,AC50,CYP2C9 (gene 1559),6.59 µM (active)
same,outcome,CYP2E1 (gene 1571),inactive
same,outcome,CYP4A11 (gene 1579),inactive
same,AC50,[3],13.3 µM (active)
same,outcome,[4],inactive
same,outcome,[5],inactive
same,outcome,[6],inactive
same,AC50,[7],0.239 µM (active)
same,outcome,[8],inactive
same,outcome,CYP3A5 (gene 1577),inactive
same,AC50,[10],0.628 µM (active)
same,outcome,[15],inactive
same,outcome,[11],inactive
same,outcome,[12],inactive
same,AC50,[13],0.19 µM (active)
same,outcome,[14],inactive
CC1(C)C(C(=O)OC(C#N)c2cccc(Oc3ccccc3)c2)C1(C)C (configuration not stated),AC50,[1],67.6 µM (active)
same,AC50,[2],50 µM (active)
same,outcome,CYP2C8 (gene 1558),inactive
same,outcome,CYP2C9 (gene 1559),inactive
same,AC50,CYP2E1 (gene 1571),9.92 µM (active)
same,AC50,CYP4A11 (gene 1579),50 µM (active)
same,AC50,[3],50 µM (active)
same,outcome,[4],inactive
same,outcome,[5],inactive
same,outcome,[6],inactive
same,outcome,[7],inactive
same,outcome,CYP3A5 (gene 1577),inactive
same,outcome,[9],inactive
same,outcome,[10],inactive
same,outcome,[11],inactive
same,outcome,[12],inactive
same,outcome,[13],inactive
same,outcome,[14],inactive
CCCN(CC)CC1COC2(CCC(C(C)(C)C)CC2)O1 (configuration not stated),AC50,[1],50 µM (active)
same,outcome,[2],inactive
same,outcome,CYP2C8 (gene 1558),inactive
same,outcome,CYP2C9 (gene 1559),inactive
same,outcome,CYP2E1 (gene 1571),inactive
same,outcome,CYP4A11 (gene 1579),inactive
same,outcome,[3],inactive
same,outcome,[4],inactive
same,outcome,[5],inactive
same,outcome,[6],inactive
same,outcome,[7],inactive
same,outcome,[8],inactive
same,outcome,CYP3A5 (gene 1577),inactive
same,outcome,[9],inactive
same,outcome,[10],inactive
same,outcome,[11],inactive
same,outcome,[12],inactive
same,outcome,[14],inactive
CCOc1cc(C(C)(C)C)ccc1C1COC(c2c(F)cccc2F)=N1 (configuration not stated),AC50,[1],8.33 µM (active)
same,AC50,[2],8.34 µM (active)
same,AC50,CYP2C8 (gene 1558),7.92 µM (active)
same,outcome,CYP2C9 (gene 1559),inactive
same,AC50,CYP2E1 (gene 1571),18.7 µM (active)
same,AC50,CYP4A11 (gene 1579),57.4 µM (active)
same,AC50,[3],4.8 µM (active)
same,AC50,[4],52.1 µM (active)
same,outcome,[5],inactive
same,outcome,[6],inactive
same,outcome,[7],inactive
same,outcome,[8],inactive
same,outcome,CYP3A5 (gene 1577),inactive
same,AC50,[10],33 µM (active)
same,AC50,[15],26.9 µM (active)
same,outcome,[11],inactive
same,outcome,[12],inactive
same,outcome,[13],inactive
same,outcome,[14],inactive
